Source: PubChem BioAssay AID777 (Sanford-Burnham Center for Chemical Genomics, 2007)
In all, about 96,000 compounds went through this assay and about 19,000 (20%) were called active.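 Rule for the calls: active = blocking of liver enzyme CYP2C9 beyond about 50% at 5 µM (limit read from the data); inactive = the rest.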 The list is a sample of the results.

Target: Cytochrome P450 2C9 (Homo sapiens) (UniProt P11712)
Assay: blockers of cytochrome P450 2C9 activity – biochemical, luminescence, ADME assay, primary screen (AID 777)
Conditions: CYP2C9 Supersomes, luciferin-H conversion, at 5 µM, active compounds read high

Chain of Cytochrome P450 2C9 (Homo sapiens) (P11712 whole entry, looked up): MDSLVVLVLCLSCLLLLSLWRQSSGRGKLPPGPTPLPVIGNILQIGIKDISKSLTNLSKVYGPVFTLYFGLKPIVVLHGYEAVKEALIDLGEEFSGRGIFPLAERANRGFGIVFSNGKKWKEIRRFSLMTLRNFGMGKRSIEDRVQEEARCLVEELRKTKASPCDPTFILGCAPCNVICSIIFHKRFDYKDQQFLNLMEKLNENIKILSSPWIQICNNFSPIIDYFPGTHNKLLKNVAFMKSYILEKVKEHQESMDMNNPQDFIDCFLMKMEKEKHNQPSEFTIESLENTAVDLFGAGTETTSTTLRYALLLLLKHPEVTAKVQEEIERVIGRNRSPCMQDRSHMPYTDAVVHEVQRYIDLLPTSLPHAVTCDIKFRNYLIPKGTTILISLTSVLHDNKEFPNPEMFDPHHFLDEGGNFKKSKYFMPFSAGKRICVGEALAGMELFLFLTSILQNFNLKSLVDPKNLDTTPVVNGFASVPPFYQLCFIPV

inhibition, active:
Cc1ccc2c(c1)c1ncn(CCC3=CCCCC3)c(=O)c1n2C 87.4%
Cc1cc(N2CCN(S(=O)(=O)c3ccc(C)c(C)c3)CC2)c2ccccc2n1 89.9%
COc1ccc(OC)c(C(=O)c2coc3ccc(OC)cc23)c1 68.5%
N#Cc1nc(Cc2cccc3ccccc23)oc1NCc1ccc2c(c1)OCO2 63.7%
CCCCCCNC(=O)CSc1nccn1Cc1ccccc1 77.3%
CCn1c(SCC(=O)Nc2cc(C)c(Cl)cc2OC)nnc1-c1ccco1 61.9%
CC1(C)SC2c3ccccc3C(=O)N2[C@@H]1C(=O)NCc1ccco1 (stereo partly specified) 57.9%
O=C(CC1N=C2c3ccccc3N=C(SCc3ccccc3Cl)N2C1=O)NCc1ccco1 (stereo unspecified) 85.2%
Cc1ccc(-c2noc(-c3ccccc3C(=O)NCC3CCCO3)n2)cc1 (stereo unspecified) 70.8%
COc1ccc(-n2c(SCC(=O)NCc3ccco3)nnc2-c2c[nH]c3ccccc23)cc1 58.8%
CCCCOc1ccc(C(=O)NCc2ccncc2)cc1 58.4%
CCCCC(=O)Nc1nc(C)c(-c2csc(Nc3ccc(Cl)cc3)n2)s1 57.3%
COc1ccc(C(=O)CSc2nnc(COc3ccccc3)n2Cc2ccco2)cc1 55.9%
CCOc1ccc(C(CCc2ccccc2)NC(=O)c2ccc(OC)c(OC)c2)cc1OCC (stereo unspecified) 76.1%
Cc1cc2cc(CNC(=O)c3cccs3)ccc2[nH]1 60.2%
CCOC(=O)C1=C(CNC2CCCCC2)NC(=O)NC1c1cc(C)ccc1C (stereo unspecified) 84.7%
CCOC(=O)C(CCOc1cccc(CC)c1)C(=O)OCC 57%
COc1cccc(-c2nn(C)c3sc(C(=O)N4CCN(c5ccccc5)CC4)cc23)c1 68.5%

inhibition, inactive:
COC(=O)c1cc(NC(=O)CC2C(=O)NCCN2C(=O)c2ccc(F)cc2)cc(C(=O)OC)c1 (stereo unspecified) 46.6%
CSc1nc2ccccc2cc1/C=C(\C#N)c1ccc(Cl)cc1Cl 7.6%
CCCCC(=O)N/N=C(\C)CC(=O)Nc1cc(Cl)ccc1OC -51.9%
O=C(NC1CCN(Cc2ccccc2)CC1)c1ccccc1F 7.8%
CCOC(=O)C1CCN(C(=O)C2CCN(S(=O)(=O)N3CCCC3)CC2)CC1 20.7%
CCOC(=O)CCP(=O)(O)C(O)(c1ccccc1)c1ccccc1 -3.3%
COc1ccc(C)cc1NC(=O)CCS(=O)(=O)c1cccc2nonc12 34.9%
O=C(NCc1ccccn1)Nc1ccc(F)cc1 2.9%
COc1ccc2c(c1)cc1n2CCN=C1NN 42.7%
c1ccc(CSc2nnc(-c3ccco3)n2Cc2ccccc2)cc1 31.7%
C/C(Cl)=C\Cn1c(Nc2cccc(C)c2)nc2c1c(=O)n(C)c(=O)n2C -7.8%
COC(=O)c1ccccc1Oc1c(F)c(F)nc(N2CCOCC2)c1F 45.2%
FC(F)(F)c1nnc2ccc(N3CCN(c4ccccc4)CC3)nn12 27.4%
Cc1ccc(N2C(=O)c3ccccc3C2(O)c2ncc[nH]2)cc1 (stereo unspecified) -0.7%
O=[N+]([O-])c1ccccc1NCc1ccc(Cl)cc1 18%
N#Cc1c2c(c(-c3ccccc3)[nH]c1=O)CCCC2 -12.7%
CC(Oc1ccc(Cl)cc1Cl)C(=O)/C=C/N(C)C (stereo unspecified) 23%
O=C1c2ccccc2C(=O)N1CCCc1nc(-c2ccccc2)no1 24.2%
Cc1nn(-c2ccccc2)c(Cl)c1C(=O)Nc1ccccc1 -47%
Cc1cc(C)c([N+](=O)[O-])cc1-c1ccc(/C=N/NC(=O)c2nonc2N)o1 22.2%
Brc1cccc(-c2nnc3n2CCC3)c1 -21.9%
Oc1c(C(c2ccco2)N2CCC3(CC2)OCCO3)sc2ncnn12 (stereo unspecified) 22.5%
CCC(Oc1ccccc1)C(=O)NCc1cccnc1 (stereo unspecified) 8.8%
COc1ccc(C2=NOC(C(=O)NCc3ccco3)C2)cc1OC (stereo unspecified) -31.2%
COc1ccc(Cc2nnc(NC(=O)Cc3cccs3)s2)cc1 24.4%
CCOc1ccccc1NC(=O)Nc1cc(OC)ccc1OC 4.9%
CCN1CC=C2C(C#N)=C(N)C(C#N)(C#N)[C@H](c3ccoc3)[C@H]2C1 -2.3%
Cc1cc(-n2nc(C)cc2C)n2nc(C)c(-c3ccccc3)c2n1 25.1%
CCCCN(CC)CCNC(=O)c1[nH]c(C)c(C(C)=O)c1C -14.6%
COc1cccc2cc(C(=O)N(C)C)c(=O)oc12 -103%
C=CCSc1nc2c(c(=O)[nH]1)C(C(C)C)C(C#N)=C(N)O2 (stereo unspecified) 17.7%
O=C1COc2ccc(NC(=O)N3CCN(c4ccc(F)cc4)CC3)cc2N1 19.5%
CCCNC(=O)NCc1ccc(N2CCCC2=O)cc1 17.2%
Cc1nc2ccc(S(=O)(=O)NCC(=O)O)cc2s1 -5.2%
CC(Sc1nncn1C)C(=O)Nc1ccccc1-c1ccccc1 (stereo unspecified) 15.8%
Cc1cc(C)n2nc(C(=O)Oc3ccc4c(c3)OCO4)nc2n1 -31.5%
O=c1[nH]c(-c2ccccc2)c(-c2ccccc2)[nH]1 17.9%
COc1ccc(NC(=O)c2ccc(OC)cc2)cc1 -13.7%
O=C(Cc1c(O)c2ccccc2[nH]c1=O)NCc1ccccc1 9.8%
Cc1cc(C)cc(NC(=O)C2CCN(c3nc(C)cc(C)n3)CC2)c1 15.4%
CC(C)(C)NC(=O)Cn1cnc([N+](=O)[O-])n1 -14.1%
O=C(/C(=N\O)n1cncn1)c1ccc(Br)cc1Br 34.9%
COc1cccc2c1OCC1COc3c(c(=O)n(C)c(=O)n3C)C21 (stereo unspecified) -6%
O=C(NN1C(=O)C2C3C=CC(C4CC34)C2C1=O)c1ccc(Cl)cc1 (stereo unspecified) 9.6%
CC1(C)CC(=O)C=C(NC2CC(C)(C)NC(C)(C)C2)C1 9.6%
COc1cccc(N2CCN(C(=O)C3CCCN(S(=O)(=O)c4cnc[nH]4)C3)CC2)c1 (stereo unspecified) 36.6%
Cc1nnc(SCC(=O)NCc2ccccc2)s1 -1%
CCOC(=O)C1Sc2[nH]c(=O)sc2C(c2ccc(Cl)cc2)C1C(=O)OCC (stereo unspecified) 5.6%
CCCCCCn1c(SCC(=O)c2ccccc2)nc2c1c(=O)[nH]c(=O)n2C 18.7%
CC(C)(C)c1cc(C(=O)NCc2cccnc2)ccn1 12.2%
Cc1nn(C)c(C)c1S(=O)(=O)N1CCc2ccccc21 -33.4%
Cc1ccc(NC(=O)Nc2ccc3oc(C)nc3c2)cc1 8.7%
Cc1ccccc1C(OCC(O)CN1CCCCC1CCO)c1ccccc1 (stereo unspecified) -0.6%
O=C(Nc1ccc(Oc2ccccc2)cc1)c1ccco1 24.3%
O=C(Oc1ccccc1)c1ccc2nccnc2c1 17%
Cc1cccc(C)c1NC(=O)c1ccc(CN2CCc3ccccc3C2)cc1 -5.8%
C=CCNC(=O)CCCC(=O)NCC=C 8.2%
CC12C(=O)N(n3cnnc3)C(=O)C1C1C=CC2C1 (stereo unspecified) 1.9%
Cc1cc(=O)[nH]c(SCc2cccc(F)c2)n1 23.7%
CC(=O)N1CCc2cc(S(=O)(=O)Nc3ccccc3N3CCN(C)CC3)ccc21 2%
CC(C)NC(=O)c1ccccc1S(=O)c1ccccc1C#N (stereo unspecified) -1.3%
Cn1cccc1C(=O)Nc1nccs1 2.9%
COC(=O)CSc1nc(C2CC2)nc2ccccc12 48%
COc1cc(C(=O)Nc2nccs2)cc(OC)c1OC 42%
CCOC(=O)c1cn(CC(=O)Nc2ccc(C(C)C)cc2)nn1 17.6%
Cc1ccc2[nH]c(=O)c(COC(=O)c3ccccn3)cc2c1 8.6%
Cc1nc2ccc(C(=O)N3CCSCC3)cc2s1 0.6%
Cn1ncc(Br)c1C(=O)NCc1cccs1 1.5%
O=C(OCN1C(=O)c2ccccc2C1=O)/C(=C\c1ccco1)NC(=O)c1ccccc1 14%
Brc1cnc(N2CCCC2)nc1N1CCCCC1 -15.1%
CCOc1ccc2[nH]c(=O)c(C(c3nnnn3CCOC)N3CCOCC3)cc2c1 (stereo unspecified) 6.5%
Cc1ccc(S(=O)(=O)NCC(=O)N(CC(=O)NC2CCCCC2)Cc2ccco2)cc1 10.4%
CCOc1nc(-c2ccc(OC)cc2)ccc1-c1noc(-c2cc(OC)c(OC)c(OC)c2)n1 8.3%
CC(C)(C)C(=O)Nc1ccc(C(=O)N/N=C/c2ccccc2OC(=O)c2ccc(Cl)cc2Cl)cc1 21.5%
COc1ccc(-c2c3c(=O)n(C)c(=O)n(C)c3cn2NC(C)=O)cc1 1.5%
CC/S(CC1CC1(Cl)Cl)=N\S(=O)(=O)c1ccc(C)cc1 (stereo unspecified) -9%
Cn1c(C(=O)NCCCN2CCCCC2)cc2sccc21 6.6%
O=C(Nc1cccc(OCC(=O)N2CCOCC2)c1)C1CCCCC1 -6.8%
